Results taken from PubChem BioAssay (Tox21).
Several values for one entry are separate records, joined by “and”; a condition that tells them apart may be missing. Equal values may be shown once. More than one record can exist for a structure, and the calls need not agree. Activity calls are given as the source filed them. Unless noted, calls follow the shape of the dose curve; as a rule, active = well fitted curve in the direction sought with a large enough effect in the repeat runs; inconclusive = weak or mixed curves; inactive = no such curve, though single readings can be large; an effect the other way counts as inactive or inconclusive.

Columns and labels:
[1] = qHTS assay to identify small molecule antagonists of the thyroid receptor (TR) signaling pathway (AID 743065); also: nearly all actives have a fitted effect of over 55% in size; also: potency is read from the fitted curve at half-maximal effect
Outline: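 GH3.TRE-Luc rat pituitary cells carrying two TR response elements driving luciferase were plated for 4 h, given compound plus 1 nM T3 (final), and incubated 23.5 h at 37 C. ONE-Glo luminescence measured reporter inhibition; CellTiter-Fluor fluorescence tracked cytotoxicity.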

[2] = tested on: thyroid hormone receptor (rat, GH3 cells); test: qHTS assay to identify small molecule agonists of the thyroid receptor (TR) signaling pathway (AID 743066; calls by dose curve)
[3] = molecular target: Estrogen receptor (Homo sapiens) (UniProt P03372); test: qHTS assay to identify small molecule antagonists of the estrogen receptor alpha (ER-alpha) signaling pathway (AID 743069; active = well fitted curve in the direction sought with a large enough effect in the signal ratio in the repeat runs, not every such curve was filed as active; inconclusive = weak or mixed curves, or effect the other way; inactive = no such curve, though single readings can be large or run the other way; the % refers to the signal ratio; also: potency is read from the fitted curve at half-maximal effect)
Outline: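 HEK293 cells stably carrying an ER-alpha-UAS-bla beta-lactamase reporter were pre-cultured overnight in 2% charcoal-stripped FBS medium. Test compounds in DMSO were added together with 17beta-estradiol for 18 hr at 37C. Read-out was fluorescence after 2 hr with LiveBLAzer B/G FRET substrate at room temperature.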

[4] = qHTS assay to identify small molecule antagonists of the estrogen receptor alpha (ER-alpha) signaling pathway - cell viability counter screen (AID 743074; calls by dose curve; also: nearly all actives have a fitted effect of over 45% in size; also: potency is read from the fitted curve at half-maximal effect)
[5] = molecular target: Estrogen receptor (Homo sapiens) (UniProt P03372); test: qHTS assay to identify small molecule agonists of the estrogen receptor alpha (ER-alpha) signaling pathway (AID 743075; calls by dose curve)
[6] = molecular target: Estrogen receptor (Homo sapiens) (UniProt P03372); test: qHTS assay to identify small molecule agonists of the estrogen receptor alpha (ER-alpha) signaling pathway using the BG1 cell line (AID 743079); also: nearly all actives have a fitted effect of over 20% in size; also: potency is read from the fitted curve at half-maximal effect
[7] = qHTS assay to identify small molecule antagonists of the estrogen receptor alpha (ER-alpha) signaling pathway using the BG1 cell line (AID 743080; calls by dose curve;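 also: BG1 cells stimulated with 17beta-estradiol alongside compound; nearly all actives have a fitted effect of over 25% in size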; also: potency is read from the fitted curve at half-maximal effect)
Outline: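 Readout is ONE-Glo luminescence, taken 30 min at room temperature after reagent addition, preceded by a CellTiter-Fluor viability read; BG1-Luc-4E2 cells had received compound and 17beta-estradiol for 21.5 h at 37 C.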

[8] = qHTS assay to identify small molecule antagonists of the estrogen receptor alpha (ER-alpha) signaling pathway using the BG1 cell line - cell viability counter screen (AID 743081);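 also: compound given together with 17beta-estradiol as the ER stimulus; series mostly up to about 70 µM; nearly all actives have a fitted effect of over 45% in size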
Aromatase (Homo sapiens) = Aromatase (Homo sapiens) (UniProt P11511); test: qHTS assay to identify aromatase inhibitors (AID 743083); also: nearly all actives have a fitted effect of over 55% in size; also: potency is read from the fitted curve at half-maximal effect
[9] = qHTS assay to identify aromatase inhibitors - cell viability counter screen (AID 743084);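 also: cells stimulated with testosterone during compound exposure; nearly all actives have a fitted effect of over 55% in size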; also: potency is read from the fitted curve at half-maximal effect
[10] = molecular target: Aryl hydrocarbon receptor (Homo sapiens) (UniProt P35869); test: qHTS assay to identify small molecule that activate the aryl hydrocarbon receptor (AhR) signaling pathway (AID 743085);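 also: HG2L7.5c1 human HepG2 liver cells with stably integrated DRE-driven firefly reporter; series mostly up to about 70 µM; nearly all actives have a fitted effect of over 15% in size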
Outline: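 Cell line HG2L7.5c1 (human hepatoma, 20× DRE-luc). Plated, 5 h 37C, compound/DMSO added, 24 h 37C. CellTiter-Fluor 30 min 37C → fluorescence; then ONE-Glo 30 min RT → luminescence.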

[11] = qHTS assay to identify small molecule that activate the aryl hydrocarbon receptor (AhR) signaling pathway - cell viability counter screen (AID 743086);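 also: HepG2 liver cells carrying the AhR DRE luciferase reporter; series mostly up to about 70 µM; nearly all actives have a fitted effect of over 45% in size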
Outline: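 HepG2-AhR-luc (HG2L7.5c1) cells, 4000/well, were preincubated 5 h at 37C, exposed to compound in qHTS format for 24 hr at 37C, then given CellTiter-Fluor for 30 min; viability was read as fluorescence in the reporter wells.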

[12] = molecular target: Peroxisome proliferator-activated receptor gamma (Homo sapiens) (UniProt P37231); test: qHTS assay to identify small molecule agonists of the peroxisome proliferator-activated receptor gamma (PPARg) signaling pathway (AID 743094; active = well fitted activation curve with a large enough effect in the signal ratio in the repeat runs, not every such curve was filed as active; inconclusive = weak or mixed curves, or effect the other way; inactive = no such curve, though single readings can be large or run the other way; the % refers to the signal ratio; also: potency is read from the fitted curve at half-maximal effect)
Outline: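 Quantitative HTS agonist mode: stable HEK293H line with UAS-beta-lactamase reporter under PPARg control, 17 h compound exposure at 37C, fluorescence after 1 h FRET substrate loading at room temperature.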

[13] = qHTS assay to identify small molecule antagonists of the peroxisome proliferator-activated receptor gamma (PPARg) signaling pathway - cell viability counter screen (AID 743194); details: Potency: co-treated with 50 nM rosiglitazone; also: nearly all actives have a fitted effect of over 55% in size
Outline: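 PPARg-UAS-bla HEK293H cells were plated, rested 5 h at 37 C, then treated with compounds plus rosiglitazone (50 nM final) for 17 h at 37 C; viability was then read by CellTiter-Glo luminescence after 30 min at room temperature.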

[14] = qHTS assay for small molecule agonists of the antioxidant response element (ARE) signaling pathway (AID 743202; active = well fitted activation curve with a large enough effect in the signal ratio in the repeat runs, not every such curve was filed as active; inconclusive = weak or mixed curves, or effect the other way; inactive = no such curve, though single readings can be large or run the other way; the % refers to the signal ratio; also: potency is read from the fitted curve at half-maximal effect)
Outline: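 Read-out: LiveBLAzer B/G FRET substrate fluorescence after 2 h at room temperature, following 16 h compound treatment at 37 C of HepG2 cells carrying an ARE-driven beta-lactamase reporter.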

[15] = qHTS assay for small molecule agonists of the antioxidant response element (ARE) signaling pathway - cell viability counter screen (AID 743203; calls by dose curve; also: nearly all actives have a fitted effect of over 55% in size; also: potency is read from the fitted curve at half-maximal effect)
Outline: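 Seeded at 2,000 cells/well, ARE-bla HepG2 cells were incubated 5 hrs before compound addition. After 16 hrs of treatment at 37C with 5% CO2, CellTiter-Glo reagent was added and luminescence read 30 min later.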

[16] = qHTS assay for small molecule activators of the heat shock response signaling pathway - cell viability counter screen (AID 743209); also: nearly all actives have a fitted effect of over 50% in size; also: potency is read from the fitted curve at half-maximal effect
Outline: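 First, HSE-bla HeLa cells were seeded at 1500 cells/well and kept overnight at 37 C. Next, compounds were pinned in and incubated 5 h. After the FRET substrate step, CellTiter-Glo was added and luminescence read 30 min later.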

[17] = qHTS assay to identify small molecule agonists of the peroxisome proliferator-activated receptor delta (PPARd) signaling pathway - cell viability counter screen (AID 743211); also: nearly all actives have a fitted effect of over 55% in size; also: potency is read from the fitted curve at half-maximal effect
Outline: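 HEK293H PPARd-bla, 3000 cells/well; 5 h preincubation 37C/5% CO2; cpd in DMSO, 17 h 37C; B/G FRET substrate 2 h RT; CellTiter-Glo 30 min RT, luminescence.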

[18] = qHTS assay for small molecule activators of the heat shock response signaling pathway (AID 743210; active = well fitted activation curve with a large enough effect in the signal ratio in the repeat runs, with a control signal flat, not every such curve was filed as active; inconclusive = weak or mixed curves; the % refers to the signal ratio; also: series mostly up to about 63 µM)
Outline: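 HSE-bla HeLa cells (beta-lactamase reporter under heat shock response elements) were exposed to compounds for 5 h at 37 C, then loaded with LiveBLAzer B/G FRET substrate for 2.5 h at room temperature before fluorescence reading.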

[19] = molecular target: Peroxisome proliferator-activated receptor gamma (Homo sapiens) (UniProt P37231); test: qHTS assay to identify small molecule antagonists of the peroxisome proliferator-activated receptor gamma (PPARg) signaling pathway (AID 743191; calls by dose curve; also: nearly all actives have a fitted effect of over 30% in size; also: potency is read from the fitted curve at half-maximal effect)
Outline: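 GeneBLAzer PPARg UAS-bla HEK293H cells carrying a UAS-driven beta-lactamase reporter were plated at 3000 cells/well, preincubated 5 h at 37C, then given compound for 17 h at 37C; LiveBLAzer B/G FRET substrate was read after 1 h at room temperature.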

Measured: Potency

Sequence of Peroxisome proliferator-activated receptor gamma (Homo sapiens) (P37231 whole entry, looked up): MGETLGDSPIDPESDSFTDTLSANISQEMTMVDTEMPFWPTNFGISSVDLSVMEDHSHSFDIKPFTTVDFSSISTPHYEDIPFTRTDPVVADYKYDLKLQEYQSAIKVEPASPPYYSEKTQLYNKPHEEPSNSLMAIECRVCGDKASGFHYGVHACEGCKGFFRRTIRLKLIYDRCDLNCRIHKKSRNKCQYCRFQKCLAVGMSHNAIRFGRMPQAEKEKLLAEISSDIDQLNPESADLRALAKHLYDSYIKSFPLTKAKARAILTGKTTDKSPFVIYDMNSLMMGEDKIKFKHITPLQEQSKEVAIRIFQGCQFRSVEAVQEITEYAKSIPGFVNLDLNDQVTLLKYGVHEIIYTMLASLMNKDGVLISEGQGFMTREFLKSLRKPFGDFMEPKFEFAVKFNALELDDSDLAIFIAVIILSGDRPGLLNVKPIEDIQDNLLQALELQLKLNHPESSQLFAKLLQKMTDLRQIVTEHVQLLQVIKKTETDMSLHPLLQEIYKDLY
Sequence of Aromatase (Homo sapiens) (P11511 whole entry, looked up): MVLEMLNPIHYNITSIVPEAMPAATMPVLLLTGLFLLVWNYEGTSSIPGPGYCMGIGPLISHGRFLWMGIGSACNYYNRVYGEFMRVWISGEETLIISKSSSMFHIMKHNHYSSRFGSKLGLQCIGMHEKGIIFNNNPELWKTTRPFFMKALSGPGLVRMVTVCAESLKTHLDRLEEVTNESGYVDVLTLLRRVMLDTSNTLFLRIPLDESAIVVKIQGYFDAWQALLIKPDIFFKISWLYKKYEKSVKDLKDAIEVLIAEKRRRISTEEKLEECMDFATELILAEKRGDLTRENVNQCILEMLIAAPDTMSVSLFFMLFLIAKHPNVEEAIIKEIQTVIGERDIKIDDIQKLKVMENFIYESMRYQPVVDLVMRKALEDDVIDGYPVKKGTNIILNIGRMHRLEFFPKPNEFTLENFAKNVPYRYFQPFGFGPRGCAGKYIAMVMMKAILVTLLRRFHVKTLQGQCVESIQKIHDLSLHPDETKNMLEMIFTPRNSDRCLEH
Sequence of Aryl hydrocarbon receptor (Homo sapiens) (P35869 whole entry, looked up): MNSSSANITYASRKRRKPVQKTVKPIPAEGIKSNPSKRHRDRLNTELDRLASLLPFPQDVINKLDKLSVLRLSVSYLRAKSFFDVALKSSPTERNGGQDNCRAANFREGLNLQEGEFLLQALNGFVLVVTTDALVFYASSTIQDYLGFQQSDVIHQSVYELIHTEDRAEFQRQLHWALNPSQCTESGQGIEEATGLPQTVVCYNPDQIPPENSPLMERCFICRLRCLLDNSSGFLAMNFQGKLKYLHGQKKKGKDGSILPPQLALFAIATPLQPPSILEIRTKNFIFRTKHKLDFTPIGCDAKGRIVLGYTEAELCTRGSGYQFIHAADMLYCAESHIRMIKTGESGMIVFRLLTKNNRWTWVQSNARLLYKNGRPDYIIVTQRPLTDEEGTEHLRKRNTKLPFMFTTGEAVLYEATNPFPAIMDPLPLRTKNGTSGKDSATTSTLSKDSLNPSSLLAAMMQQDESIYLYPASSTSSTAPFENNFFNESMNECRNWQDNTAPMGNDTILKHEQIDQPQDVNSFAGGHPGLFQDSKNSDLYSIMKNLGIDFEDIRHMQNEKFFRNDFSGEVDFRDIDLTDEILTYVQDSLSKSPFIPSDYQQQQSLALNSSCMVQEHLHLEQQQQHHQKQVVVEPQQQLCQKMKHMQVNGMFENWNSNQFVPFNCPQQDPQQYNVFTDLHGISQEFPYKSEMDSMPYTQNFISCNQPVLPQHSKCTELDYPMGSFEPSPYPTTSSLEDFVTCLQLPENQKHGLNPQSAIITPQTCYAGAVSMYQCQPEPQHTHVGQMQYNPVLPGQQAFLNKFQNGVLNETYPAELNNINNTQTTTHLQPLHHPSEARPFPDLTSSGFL
Sequence of Estrogen receptor (Homo sapiens) (P03372 whole entry, looked up): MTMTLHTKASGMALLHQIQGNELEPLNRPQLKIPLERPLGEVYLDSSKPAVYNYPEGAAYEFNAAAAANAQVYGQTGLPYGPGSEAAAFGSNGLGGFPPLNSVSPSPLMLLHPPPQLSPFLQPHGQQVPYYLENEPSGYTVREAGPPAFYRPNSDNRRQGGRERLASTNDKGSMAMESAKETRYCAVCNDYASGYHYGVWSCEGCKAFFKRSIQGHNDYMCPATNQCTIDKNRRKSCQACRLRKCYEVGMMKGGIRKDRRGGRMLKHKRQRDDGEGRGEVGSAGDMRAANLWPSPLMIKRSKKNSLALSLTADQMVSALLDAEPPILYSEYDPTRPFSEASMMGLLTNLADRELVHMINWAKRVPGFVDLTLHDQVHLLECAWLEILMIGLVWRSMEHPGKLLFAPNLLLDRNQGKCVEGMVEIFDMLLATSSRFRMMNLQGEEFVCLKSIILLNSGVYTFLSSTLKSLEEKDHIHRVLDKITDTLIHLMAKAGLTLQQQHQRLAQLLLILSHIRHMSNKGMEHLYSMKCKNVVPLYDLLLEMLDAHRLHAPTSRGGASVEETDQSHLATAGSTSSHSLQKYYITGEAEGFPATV

C=CC(=O)OCC(C)C
not listed: [18] | [19]
inactive: all other assays above

Nc1nc(=S)[nH][nH]1
not listed: [16] | [19]
inactive: all other assays above

O=[N+]([O-])C(Br)(CO)CO
active: [1] 23.7 µM and 24.3 µM | [9] 61.1 µM
not listed: [14]
inactive: all other assays above

N#CCC#N
active: [1] 48.6 µM
not listed: [16] | [18]
inactive: all other assays above

CC(Cl)Cl
not listed: [6] | [10] | [14] | [16] | [19]
inactive: all other assays above

CC1(C)CCC(Cc2ccc(Cl)cc2)C1(O)Cn1cncn1 (stereo not drawn)
active: [1] 61.1 µM | [3] 61.6 µM [inconclusive] | [7] 61.1 µM | Aromatase (Homo sapiens) 30.6 µM | [19] 49 µM
not listed: [6] | [12] | [13] | [14] | [15] | [16]
inactive: all other assays above

CCOP(=O)(OCC)SCCSCC
not listed: [6]
inactive: all other assays above

CCOc1nc(F)cc2nc(S(=O)(=O)Nc3c(Cl)cccc3Cl)nn12
not listed: [12]
inactive: all other assays above

CN(N=O)c1ccc([N+](=O)[O-])cc1
not listed: [10]
inactive: all other assays above

O=C(O)C(F)(F)C(F)(F)C(F)(F)C(F)(F)C(F)(F)C(F)(F)C(F)(F)C(F)(F)C(F)(F)F
active: [3] 15.5 µM [inhibitor] | [14] 24.3 µM
not listed: [9] | [10] | [17] | [19]
inactive: all other assays above

O=C(NCc1cccnc1)Nc1ccc([N+](=O)[O-])cc1
active: [1] 68.6 µM
not listed: [10] | [19]
inactive: all other assays above

CCOP(=S)(Oc1ccc([N+](=O)[O-])cc1)c1ccccc1 (stereo not drawn)
active: [6] 27.3 µM
not listed: [10] | [12] | [14] | [18] | [19]
inactive: all other assays above

c1ccc(C2CC2)c(OCC2=NCCN2)c1
not listed: [8] | [10]
inactive: all other assays above

CC1(C)[C@H](C=C(Cl)Cl)[C@@H]1C(=O)O[C@@H](C#N)c1cccc(Oc2ccccc2)c1
not listed: [6] | [12] | [18] | [19]
inactive: all other assays above

NNC(=O)c1cccnc1
not listed: [6] | [10]
inactive: all other assays above

II
not listed: Aromatase (Homo sapiens) | [19]
inactive: all other assays above

Clc1cc(Cl)c(Cl)c(Cl)c1
not listed: [6] | [16]
inactive: all other assays above

C=C(C#N)CCC#N
not listed: [9] | [10] | [14]
inactive: all other assays above

CCOc1ccc(C(C)(C)COCc2cccc(Oc3ccccc3)c2)cc1
not listed: [10] | [14] | [19]
inactive: all other assays above

O=C(C(Cl)(Cl)Cl)C(Cl)(Cl)Cl
not listed: [13] | [19]
inactive: all other assays above

COC(=O)C(Cl)C(=O)OC
not listed: [7] | [10] | [14] | [16] | [19]
inactive: all other assays above

N#C/C(N)=C(/N)C#N
not listed: [10] | [19]
inactive: all other assays above

O=[N+]([O-])c1ccccc1CCl
active: [12] 0.0988 µM
not listed: [7] | [10] | [14] | [16]
inactive: all other assays above

CC(Cl)C(C)Cl (stereo not drawn)
not listed: [10] | [18]
inactive: all other assays above

CCCCNP(N)(N)=S
not listed: [6] | [10]
inactive: all other assays above

CC(C)=CCOc1c2occc2cc2ccc(=O)oc12
not listed: [8] | [10] | [14]
inactive: all other assays above

ClCc1ccccc1
not listed: [10] | [18] | [19]
inactive: all other assays above

CCBr
not listed: [10] | [12] | [18] | [19]
inactive: all other assays above

O=C(CCl)c1ccc(Cl)cc1Cl
active: [1] 1.5 µM and 3.44 µM | [4] 38.9 µM | [14] 5.31 µM | [16] 8.41 µM | [17] 18.8 µM
inactive and 26.6 µM (active): [15]
not listed: [12] | [13] | [18] | [19]
inactive: all other assays above

Cl/C=C\Cl
not listed: [7] | [12] | [18] | [19]
inactive: all other assays above

COP(=S)(Oc1cc(Cl)c(Br)cc1Cl)c1ccccc1 (stereo not drawn)
active: [1] 61.1 µM | [15] 48.6 µM
not listed: Aromatase (Homo sapiens) | [10] | [12] | [13] | [14] | [17] | [19]
inactive: all other assays above

CC(=O)C(C)(C)C
not listed: [10] | [16]
inactive: all other assays above

CCCC(=O)Cl
not listed: [14] | [16] | [19]
inactive: all other assays above
